“And” between values parts separate entries of the source, which are not always exact repeats. Identical values can stand only once. Among all 34,000 compounds or so, about 290 (0.85%) showed an effect of 50% or more. The full list was thinned out, with strong results kept by preference.
Test system: Plasmodium falciparum
Assay: Plasmodium falciparum sporozoite viability assay
Format: functional, organism-based
Parameters: scale not given: in the data most compounds retested in dose-response had high values

Structure (SMILES)	Percent Effect [%]	Percent Effect (10 mM as filed; unlikely as a test dose)
Cc1nn(CC(C)C)c(N(C)C)c1CNCc1ccc2c(c1)OCO2	-0.9874	–
Cn1cc(N2CCCC(NCc3cccc4c3OCCCO4)C2)cn1 (stereo not given)	11.2	–
COCCCN1Cc2cccc(NC(=O)c3cc(F)cc(F)c3)c2C1	–	-15.93% and -21.99% and -27.51%
COc1ccc(S(=O)(=O)N2CCN(C)c3ncccc3C2)cc1.O=C(O)C(F)(F)F	6.245	–
COCc1cnc2n1CCN(C(=O)c1ocnc1C)C2C (stereo not given)	4.866	–
Cc1cccc(NC(=O)[C@@H]2CCCN2Cc2ccc(C#N)cc2F)n1	-15.69	–
CCc1cnc(N2CCc3cc(C(=O)NC)c(N(C)C)nc3CC2)nc1.O=C(O)C(F)(F)F	0.8439	–
CC(=O)N1CCOC(c2c(C(=O)NCCN(C)C)sc3ccccc23)C1 (stereo not given)	3.684	–
O[C@H]1CN(c2nc(-c3ccccc3)no2)C[C@@H]1N1CCOCC1	–	-27.06% and -32.72%
CC(O)CNCc1ccc(OCc2ccc3c(c2)OCCO3)cc1.Cl (stereo not given)	–	88.95% and 91.02% and 83.06%
CN1CCc2nc3cc(C(=O)NCc4cccs4)ccc3c(=O)n2CC1	0.8687	–
CCN1CC[C@@H]2OC[C@H](C(=O)NCc3cccs3)C[C@@H]2C1	18.4	–
CC(C)c1nc2c(n1C)CCN(Cc1nc(-c3ccoc3)no1)C2	–	83.83% and 76.55% and 70.15%
O=C1C(NCc2nnc3n2CCCC3)CCCN1c1ccccc1 (stereo not given)	6.53	–
C(=C\c1ccc(CN2CCCC2)cn1)/c1ccccc1	–	78.68% and 64.66%
COc1ncccc1NC(=O)C1CC1	5.184	–
O=C(c1[nH]nc(C2CC2)c1Cl)N1CCN(C2CC2)CC1	–	-13.62% and -21.71%
CCOCc1ncn2c1CN(C(=O)Nc1ccccc1CC)CC2	3.671	–
CC(C)Cc1nc(CO)n(-c2ccc3c(c2)OCCO3)n1	–	46.72% and 37.75%
CN1CCN(C(=O)[C@H]2CC[C@@H]3[C@@H](CCN3Cc3nccs3)O2)CC1	-3.61	–
CN(C)c1ccc(CC2COCCN(Cc3nccn3C)C2)nn1 (stereo not given)	-1.339	–
Cc1nc(Nc2cnccn2)cc(C2CCN(c3ncccn3)C2)n1 (stereo not given)	4.755	–
O=C(Cn1cnc2cc3c(cc21)OCCCO3)NC1CCCCC1	–	58.19% and 56.08% and 47.01%

Structure (SMILES)	Percent Effect [%]	Percent Effect (10 mM as filed; unlikely as a test dose)
CCNC(=O)c1cc(OC)c2cc(F)cc(C)c2n1	1.557	–
Cc1ccsc1CNC(=O)c1ccc(N2CCNC2=O)cc1	-9.9	–
COc1ccc(C2CNCCN2C(=O)c2cccc3ncccc23)cc1 (stereo not given)	4.068	–
c1ccc(-c2noc([C@@H]3Cc4nc[nH]c4CN3)n2)cc1	–	8.153% and 22.58%
CN1CCC(CCc2ccnc(Nc3cnccn3)c2)CC1	-4.215	–
NC(=O)Cn1c(CO)cnc1SCC(=O)NCc1ccccc1Cl	–	-15.15% and -22%
CC(C)N(C)[C@@H]1CCN(S(C)(=O)=O)[C@H]1Cc1ccccc1	3.466	–
CC(Cc1ccsc1)NC(=O)c1cc(N2CCNC2=O)ccc1F (stereo not given)	–	74.24% and 61.84%
c1ccc(Oc2ccc(CNCC3CNc4ccnn4C3)cn2)cc1 (stereo not given)	-2.407	–
CC(C1CC1)N(C)C(=O)c1cnc(-c2ccc3c(c2)OCO3)s1 (stereo not given)	–	53.72% and 75.58% and 50.81%
CN(C)CCNC(=O)c1cc(-c2cnc(N(C)C)nc2)cn1CC1CC1	2.417	–
Cn1ccnc1C(=O)N[C@@H]1CN(Cc2ccoc2)[C@@H]2CCCO[C@@H]21.O=C(O)C(F)(F)F	4.904	–
Cc1cccc(-c2noc(CN3CC(n4cc(C)cn4)C3)n2)c1	-1.145	–
C[C@H]1C(=O)NC[C@H]2CN(Cc3cccc(F)c3)C[C@H]21.O=C(O)C(F)(F)F	-1.083	–
CCCn1cc(NC(=O)c2ccc(S(C)(=O)=O)cc2)ccc1=O	-6.389	–
Cc1cnc(CCNc2cccc(CC3CCCNC3)n2)s1.Cl (stereo not given)	-6.2	–
CN(C)C(=O)CN1CCCC1c1nccnc1Nc1ccccn1 (stereo not given)	-3.467	–
O=C(NCC1CCCCC1)NC1CCCc2c1cnn2CCO (stereo not given)	–	38.6% and 33.33% and 56.01%
CCn1c(C)nc2cc(NC(=O)C3CN(C(C)=O)C3)ccc21	-0.5895	–
CC(C)C(=O)N1CCCC(c2cncc(Oc3cccnc3)n2)C1 (stereo not given)	-4.997	–
Cc1cc(CN2CCCC(c3cc(C(F)(F)F)[nH]n3)C2)no1 (stereo not given)	9.793	–
Cn1ccc(C(=O)N2CCCC2c2[nH]ncc2C(N)=O)n1 (stereo not given)	3.652	–
